In PubChem BioAssay AID485364 (National Center for Advancing Translational Sciences (NCATS), 2010):
Out of some 360,000 compounds screened, about 11,000 (3.1%) were called active. Another 4% or so got no clear call; they are omitted. This excerpt belongs to a sample that is enriched for actives. Unmarked numbers belong to inactive results. The call rests on the fitted dose curve; in most records, active means well fitted inhibition curve with a large enough effect; inconclusive means small, poorly fitted or top-dose-only effect; inactive means no such curve, though single readings can be large or run the other way.

The molecules below were run against Schistosoma mansoni thioredoxin glutathione reductase (TGR) (UniProt Q962Y6) (assay: qHTS Assay for the Inhibitors of Schistosoma Mansoni Peroxiredoxins). Details: purified TGR, DTNB reduction, TNB absorbance 405 nm; series mostly up to 114 µM; activity change, negative = inhibition: at the top concentration.
Outline: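 First, TGR (20 nM dispensed) and NADPH were mixed with compound. Second, a 15 min room-temperature incubation followed. Third, further NADPH and then DTNB were added to start the reaction. Finally, TNB absorbance was monitored kinetically.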
Further: nearly all actives have a fitted effect of over 60% in size.
On the % scale 0 is the no-effect control and ±100 the full control effect; potency means the concentration at half of the fitted maximal effect.

Structure (SMILES) | activity change, negative = inhibition [%] | Potency
Cc1cccc(NC(=O)c2cc3c(C)nn(-c4ccccc4)c3s2)c1 | 2.56 | –
Cc1c(CNC2CCCCC2)c(C(=O)O)c(C)n1Cc1cccc(Cl)c1 | -3.74 | –
Cc1ccc(N2CC(NC(=O)Cc3cccs3)CC2=O)cc1 (stereo not given) | -1.46 | –
CC1(C)CC(=O)C(C=NCCN2CCN(C(=S)Nc3cccc(Cl)c3)CC2)=C(O)C1 | -9.3 | –
CCOc1ccc(-c2cc(C)n3nc(C(=O)Nc4ccc(C)c(C)c4)cc3n2)cc1 | -1.55 | –
Fc1ccc(-c2nc(Nc3cccc(Cl)c3)nc3c2COc2ccccc2-3)cc1 | -5.35 | –
COc1ccc(-n2c(SCC(=O)Nc3ccc(Cl)c(C)c3)nc3n[nH]c(C)c3c2=N)cc1 | 5.5 | –
COc1ccc(NS(=O)(=O)c2cc3c4c(c2)CC(=O)N4CCC3)cc1Cl | -0.0014 | –
CC(NC(=O)c1cc(Sc2ccc(F)cc2F)nc2ccccc12)c1ccccc1 (stereo not given) | 2.43 | –
Cc1cccc(C(=O)Nc2ccc(-c3nc4ncccc4o3)cc2C)c1 | 14.9 | –
O=C(CSCc1cccs1)N1CCCC1 | -0.5 | –
COc1ccc(-c2nn3c(-c4ccc(OC)cc4)nnc3c3ccccc23)cc1 | 8.01 | –
COCCN1C(=O)C(=O)/C(=C(/O)c2ccc(S(=O)(=O)N3CCOCC3)cc2)C1c1ccc(OC)c(OC)c1 (stereo not given) | -3.05 | –
CCOc1ccc(N2C(=O)/C(=C/c3ccc(C)o3)N(C)C2=S)cc1 | – | 28.2 µM (active)
CCOC(=O)c1ccc(NC(=O)c2c(NCc3cccs3)sc3c2CCCC3)cc1 | -32.3 | –
COc1ccc(OCCCn2c(C3CC(=O)N(c4ccc(F)cc4)C3)nc3ccccc32)cc1 (stereo not given) | -0.0863 | –
CCC(=NCc1ccco1)c1c(O)n(Cc2ccccc2)c(=O)[nH]c1=O | – | 28.2 µM (active)
COc1cccc(OCCn2c(-c3ccc(Br)cc3)nc3ccccc3c2=O)c1 | -2.8 | –
CCOc1ccc(C2C(=O)N(C3CCCCC3)CC(=O)N2CCC2=CCCCC2)cc1OC (stereo not given) | 18.3 | –
Cn1c(=O)c2c(ncn2CC(=O)Nc2cccc(C(F)(F)F)c2)n(C)c1=O | 7.76 | –
COc1cc(NS(=O)(=O)c2ccc(NC(=S)NC(=O)c3ccccc3)cc2)nc(OC)n1 | – | 20 µM (active)
Cc1cccc(-n2ccnc2SCC(=O)Nc2cc(C(F)(F)F)ccc2Cl)c1 | 0.387 | –

Structure (SMILES) | activity change, negative = inhibition [%] | Potency
O=C1c2cccc(OCC(=O)N3N=C(c4cccs4)CC3c3ccc(F)cc3)c2CCN1Cc1ccccc1 (stereo not given) | 2.05 | –
CCOc1ccc(CNCCSc2nnnn2C)cc1 | 5.3 | –
Cc1ccc(Cl)cc1N1CCN(C(=O)c2cn(C)c3ccc(S(=O)(=O)N(C)C4CCCCC4)cc3c2=O)CC1 | 4.1 | –
CCOc1ccc(N2C(=O)CSC2=NC#N)cc1 | -3.07 | –
COc1ccccc1CNc1nccn(-c2ccc(F)cc2)c1=O | 4.78 | –
Cc1cccc(N2CCN(C(=O)c3ccc4c(c3)CCN4S(=O)(=O)c3ccccc3)CC2)c1C | 4.82 | –
CCN(CC)c1ccc(NC(=O)CN2C(=O)c3cccnc3Oc3ccc(Cl)cc32)c(C)c1 | 3.43 | –
COc1cccc(N2CC(NS(=O)(=O)c3ccc(Cl)cc3)CC2=O)c1 (stereo not given) | -6.5 | –
O=C1[C@@H]2C(c3cccnc3)=NO[C@@H]2C(=O)N1c1ccc(Cl)cc1Cl | – | 8.91 µM (active)
COc1ccc(COCCN2CCN(S(=O)(=O)c3ccccc3)CCC2=O)cc1 | -10.8 | –
COCCCN1C(=O)C(=O)/C(=C(/O)c2ccc(S(=O)(=O)N3CCOCC3)cc2)C1c1ccc(F)cc1 (stereo not given) | 5.3 | –
CCOc1ccc(OCC)c(Nc2nc3ccccc3n3nnnc23)c1 | 1.06 | –
Cc1ccc(O)c(NC(=O)c2cc(-c3ccc(F)cc3)no2)c1 | -1.53 | –
CCOC(=O)N1CCN(CC(=O)c2c(C)[nH]c3ccccc23)CC1 | – | 35.5 µM (active)
CCOC(=O)c1c(NC(=S)NC(=O)/C=C/c2cccs2)sc(C)c1C | -1.8 | –
Cc1sc2ncn(CC(=O)N3CCN(c4ccc(F)cc4)CC3)c(=O)c2c1S(=O)(=O)N1CCN(c2ncccn2)CC1 | -0.836 | –
O=C(Nc1ccc(F)cc1)C1CCN(C(=O)c2ccc([N+](=O)[O-])cc2)CC1 | 3.63 | –
COc1ccc(-c2nn(CC(=O)NC3CCCC3)c3c2cnc2ccc(F)cc23)cc1 | -3.89 | –
O=C(O)CC1=C(Nc2ccccc2)C(=O)N(c2ccccc2)C1c1ccc(Cl)cc1 (stereo not given) | – | 39.8 µM (active)
CCOC(=O)C(NC(=O)CC(C)C)(Nc1sc2c(c1C(N)=O)CCCC2)C(F)(F)F (stereo not given) | -18.7 | –
CCOC(=O)c1cc2c(=O)n3ccccc3nc2n(Cc2ccco2)c1=NC(=O)c1ccc(F)cc1 | -33.8 | –
COc1cc(CN(C(=O)c2ccccc2Br)c2ccccn2)cc(OC)c1OC | -0.508 | –

Structure (SMILES) | activity change, negative = inhibition [%] | Potency
CCN(Cc1ccccc1)Cc1c(O)ccc2c(=O)c(-c3ccc(Cl)cc3Cl)coc12 | -29.1 | –
Cc1ccc(OCC(=O)Nc2ccc(Cl)c(-c3nc4ccccc4[nH]3)c2)cc1C | 1.61 | –
COc1ccc(NC(=O)c2ccc3oc(=O)c(S(=O)(=O)c4ccc(F)cc4)cc3c2)c(OC)c1 | 10.2 | –
CCc1ccc(CN(C)Cc2nc(Cc3ccccc3)no2)nc1 | -21.7 | –
CCOC(=O)c1ccc(NC(=O)CC2C(=O)N(c3cccc(OC)c3)C(=O)N2C2CCCCC2)cc1 (stereo not given) | 6.04 | –
CCN(CC)CCN1C(=O)C(=O)/C(=C(/O)c2ccc(OC)c(OC)c2)C1c1ccccn1 (stereo not given) | 11.8 | –
COc1ccc(CNc2nc(-c3ccccc3)nn2C(=O)c2ccccc2OC)cc1 | 21.4 | –
O=C(O)CCCC(=O)N1N=C(c2ccco2)CC1c1ccco1 (stereo not given) | -32.6 | –
CCN1CCN(C(c2ccc(C)cc2)c2c(O)cc(C)n(Cc3ccco3)c2=O)CC1 (stereo not given) | – | 4.47 µM (active)
CC/C(O)=N\S(=O)(=O)c1ccc(N=NN(C)C)cc1 | 9.42 | –
COc1ccccc1CNS(=O)(=O)c1ccc(C)cc1 | 0.213 | –
CC1CCC(NS(=O)(=O)c2ccc3c(c2)n(C)c(=O)c(=O)n3C)CC1 (stereo not given) | 6.06 | –
C/C(CC1CC(C)(C)OC1=O)=N/Nc1nc(-c2ccccc2)cs1 (stereo not given) | -10.8 | –
O=S(=O)(NC1CC1)c1ccc(F)c(F)c1 | 6.35 | –
CNC(=S)N/N=C/c1ccc(N2CCOCC2)s1 | – | 28.2 µM (active)
COc1ccc(CCN2C(=O)C3CC=C(C)CC3C2=O)cc1OC (stereo not given) | -4.3 | –
Cc1cccc(NC(=O)c2ccc([N+](=O)[O-])o2)c1 | – | 31.6 µM (active)
CCOC(=O)c1c(-c2ccccc2)oc2ccc(OCC(=O)NN)cc12 | -0.0748 | –
Cc1cccc(Oc2c([N+](=O)[O-])c(=O)n(C)c3ccccc23)c1 | – | 3.98 µM (active)
COC(=O)CN(c1cccc(C(C)=O)c1)S(C)(=O)=O | – | 50.1 µM (active)
N#Cc1ccccc1S(=O)(=O)N1CCN(C(=O)c2cc(-c3ccccc3)nn2-c2ccccc2)CC1 | -1.32 | –
